Results taken from PubChem BioAssay.
The source made the active and inactive calls. Unless noted, how the calls were made is not given here.

Experiments:
[1] = system: Wnt5a (protein binding on small-molecule microarray); assay: Wnt5a binders on small-molecule microarray, primary screen, biophysical, 635/667 nm fluorescence (AID 1142); settings: 635 nm fluorescence, higher = more signal;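 further: fluorescence read at 667 nm with signal to noise per printed feature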
[2] = cell viability in Huh7 cells, primary screen, cytotoxicity control for HCV replication inhibitor project, CellTiter-Glo luminescence, basal, 48 h (AID 1143); settings: Huh7 HCV replicon, higher = more signal, called active from +8 up or from −8 down;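 further: Huh7 hepatoma cells carrying a hepatitis C replication reporter with no stimulus; test concentration not given here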
[3] = P. aeruginosa biofilm formation inhibitors, primary screen, PAO1 strain, BacTiter-Glo luminescence, LB-PBS (AID 1144); settings: 12 h, higher = more signal
[4] = CREB reporter modulators without forskolin, primary screen, cell-based, PC12, CRE-LacZ reporter, unstimulated (AID 1145); settings: no forskolin, luminescence, 4.5 h, higher = more signal, called active from +8 up or from −8 down
[5] = CREB reporter modulators under forskolin, primary screen, cell-based, PC12, CRE-LacZ reporter, forskolin-stimulated (AID 1146); settings: luminescence, 4.5 h, higher = more signal, called active from +8 up or from −8 down;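 further: PC12 cells with 6xCRE LacZ reporter stimulated by forskolin 10 µM; beta-galactosidase reporter signal reflecting CREB driven transcription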
[6] = target: Streptavidin (Streptomyces avidinii) (UniProt P22629); assay: streptavidin binders on small-molecule microarray, primary screen, artefact control for SMM compound annotation, biophysical, 635/667 nm fluorescence (AID 1147); settings: streptavidin binding, higher = more signal;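 further: signal reflects streptavidin binding to arrayed compounds as a control protein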
Sequence of Streptavidin (Streptomyces avidinii) (P22629 whole entry, looked up): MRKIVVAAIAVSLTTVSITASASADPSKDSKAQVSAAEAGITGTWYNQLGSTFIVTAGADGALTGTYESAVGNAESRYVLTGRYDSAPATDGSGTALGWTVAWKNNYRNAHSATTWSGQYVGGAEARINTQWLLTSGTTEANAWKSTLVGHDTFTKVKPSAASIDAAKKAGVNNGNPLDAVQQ

[7] = small-molecule binders of probe aInhba, primary screen, biochemical, small-molecule microarray, 635/667 nm fluorescence (AID 1148); settings: higher = more signal;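 further: score merges 667nm spot fluorescence with signal-to-noise for antibody binding to printed compounds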
Torsin-1A (Homo sapiens) [8] = target: Torsin-1A (Homo sapiens) (UniProt O14656); assay: torsin A binders from cell lysate, primary screen, small-molecule microarray, wild-type, 635/667 nm (AID 1149); settings: COS7 hTOR1A-WT lysate, 635 nm fluorescence, higher = more signal
Sequence of Torsin-1A (Homo sapiens) (O14656 whole entry, looked up): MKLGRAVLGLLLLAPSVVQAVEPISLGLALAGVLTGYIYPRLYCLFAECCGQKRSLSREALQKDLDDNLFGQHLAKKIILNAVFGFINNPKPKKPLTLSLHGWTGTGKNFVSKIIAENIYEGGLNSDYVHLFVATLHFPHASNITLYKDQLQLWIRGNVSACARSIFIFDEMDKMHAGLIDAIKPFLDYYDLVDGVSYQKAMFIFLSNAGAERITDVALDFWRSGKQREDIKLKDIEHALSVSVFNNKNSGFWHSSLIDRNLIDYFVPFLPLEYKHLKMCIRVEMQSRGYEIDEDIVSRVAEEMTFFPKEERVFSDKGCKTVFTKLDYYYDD

Torsin-1A (Homo sapiens) [9] = target: Torsin-1A (Homo sapiens) (UniProt O14656); assay: small-molecule binders of mutant TOR1A in lysate, primary screen, cell lysate, small-molecule microarray, COS7 lysate, 635/667 nm fluorescence (AID 1150); settings: COS7 hTOR1A mutant lysate, 635 nm fluorescence, higher = more signal;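 further: score pools 667 nm emission and signal to noise measuring lysate protein binding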
[10] = system: Sonic hedgehog protein (Shh); assay: small-molecule binders of Shh protein, primary screen, biochemical, small-molecule microarray, 635/667 nm fluorescence (AID 1151); settings: small-molecule microarray binding, 635 nm fluorescence; higher = more signal;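 further: Shh protein binding to compounds spotted on small-molecule microarray slides; score combines spot fluorescence intensity with signal-to-noise across triplicate slides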
[11] = E. coli DRC41 culture turbidity changes, primary screen, E. coli filamentation inducer project, strain DRC41, OD650, 48 h (AID 1152);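 further: E. coli MC1000 strain DRC41 lacking acrAB efflux pump and sulA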; settings: E. coli DRC41 (acrAB sulA), higher = more signal, called active from +8 up or from −8 down
[12] = small-molecule binders of probe aLefty1, primary screen, biochemical, small-molecule microarray, 635/667 nm fluorescence (AID 1153); settings: higher = more signal;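 further: score merges spot fluorescence with signal-to-noise ratio from the scanned slide images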
[13] = PSAC antagonists in infected red cells, primary screen, cell-based, P. falciparum Indochina, OD700, 1 h (AID 1154); settings: P. falciparum Indochina infected RBC osmotic lysis, higher = more signal, called active from +8 up or from −8 down
[14] = PSAC antagonists in infected red cells, primary screen, cell-based, P. falciparum Indochina, OD700, 2 h (AID 1155);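 further: lysis reports solute entry through the parasite surface anion channel PSAC; channel blockers reduce lysis of infected cells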; settings: P. falciparum Indochina infected erythrocytes, osmotic lysis OD700; higher = more signal, called active from +8 up or from −8 down
[15] = osmotic lysis modulators in infected erythrocytes, primary screen, PSAC antagonist project, cell-based, P. falciparum Indochina, OD700, 3 h (AID 1156); settings: higher = more signal, called active from +8 up or from −8 down
[16] = PSAC antagonists in infected red cells, primary screen, cell-based, P. falciparum Indochina, OD700, 18 h (AID 1157); settings: P. falciparum Indochina infected erythrocytes, osmotic lysis OD700, 18 h; higher = more signal, called active from +8 up or from −8 down
[17] = modulators of S6 phosphorylation in cells, primary screen, cell-based, A549, cytoblot, luminescence, serum-stimulated (AID 1158); settings: A549 phospho-S6 cytoblot, 5 h, higher = more signal;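 further: serum-stimulated A549 lung adenocarcinoma cells; signal is phosphorylated S6 detected by cytoblot immunostaining with HRP secondary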
[18] = target: NADPH oxidase 2 (Homo sapiens) (UniProt P04839); assay: NOX2-dependent H2O2 signal modulators, primary screen, NOX inhibitor project, cell-based, HEK293-NOX2, PMA-stimulated, Amplex Red fluorescence (AID 1159); settings: 45 min, higher = more signal, called active from +8 up or from −8 down; further: test concentration not given here
Sequence of NADPH oxidase 2 (Homo sapiens) (P04839 whole entry, looked up): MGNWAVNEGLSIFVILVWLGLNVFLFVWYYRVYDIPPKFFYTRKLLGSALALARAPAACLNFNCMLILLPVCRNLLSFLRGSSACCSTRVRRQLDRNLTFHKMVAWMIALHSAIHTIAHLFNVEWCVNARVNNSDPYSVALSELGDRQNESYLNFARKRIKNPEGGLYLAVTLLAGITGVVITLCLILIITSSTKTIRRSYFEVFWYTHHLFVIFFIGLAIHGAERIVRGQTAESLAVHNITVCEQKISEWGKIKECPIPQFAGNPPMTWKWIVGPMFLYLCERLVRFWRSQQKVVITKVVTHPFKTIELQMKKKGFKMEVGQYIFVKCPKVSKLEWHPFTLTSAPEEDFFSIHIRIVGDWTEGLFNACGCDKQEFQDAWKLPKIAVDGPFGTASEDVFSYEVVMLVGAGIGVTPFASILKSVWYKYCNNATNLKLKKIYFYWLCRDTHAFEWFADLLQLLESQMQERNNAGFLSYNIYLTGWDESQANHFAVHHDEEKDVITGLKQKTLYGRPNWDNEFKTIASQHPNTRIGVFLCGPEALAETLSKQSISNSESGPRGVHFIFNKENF

[19] = target: NADPH oxidase 4 (Homo sapiens) (UniProt Q9NPH5); assay: NOX4-dependent H2O2 signal modulators, primary screen, NOX inhibitor project, cell-based, HEK293-NOX4, tetracycline-induced, Amplex Red fluorescence (AID 1160); settings: 45 min, higher = more signal, called active from +8 up or from −8 down
Sequence of NADPH oxidase 4 (Homo sapiens) (Q9NPH5 whole entry, looked up): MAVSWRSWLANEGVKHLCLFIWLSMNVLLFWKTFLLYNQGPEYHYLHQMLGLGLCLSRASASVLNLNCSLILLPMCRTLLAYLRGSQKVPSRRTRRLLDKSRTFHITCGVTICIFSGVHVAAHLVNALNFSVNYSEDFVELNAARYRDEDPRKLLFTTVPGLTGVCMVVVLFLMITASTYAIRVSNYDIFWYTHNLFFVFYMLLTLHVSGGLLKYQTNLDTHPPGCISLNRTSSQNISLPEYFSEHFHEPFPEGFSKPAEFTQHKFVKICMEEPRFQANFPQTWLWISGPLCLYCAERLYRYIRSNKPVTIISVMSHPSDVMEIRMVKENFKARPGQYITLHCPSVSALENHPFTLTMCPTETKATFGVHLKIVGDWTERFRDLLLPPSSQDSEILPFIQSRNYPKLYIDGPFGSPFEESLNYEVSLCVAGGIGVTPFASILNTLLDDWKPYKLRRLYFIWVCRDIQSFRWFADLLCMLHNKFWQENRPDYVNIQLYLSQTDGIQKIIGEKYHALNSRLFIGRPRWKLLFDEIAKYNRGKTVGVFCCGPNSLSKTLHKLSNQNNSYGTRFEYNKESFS

[20] = target: NADPH oxidase 5 (Homo sapiens) (UniProt Q96PH1); assay: NOX5-dependent H2O2 signal modulators, primary screen, NOX inhibitor project, cell-based, HEK293-NOX5, Amplex Red fluorescence (AID 1161); settings: HEK293-NOX5, ionomycin, 45 min, higher = more signal
Sequence of NADPH oxidase 5 (Homo sapiens) (Q96PH1 whole entry, looked up): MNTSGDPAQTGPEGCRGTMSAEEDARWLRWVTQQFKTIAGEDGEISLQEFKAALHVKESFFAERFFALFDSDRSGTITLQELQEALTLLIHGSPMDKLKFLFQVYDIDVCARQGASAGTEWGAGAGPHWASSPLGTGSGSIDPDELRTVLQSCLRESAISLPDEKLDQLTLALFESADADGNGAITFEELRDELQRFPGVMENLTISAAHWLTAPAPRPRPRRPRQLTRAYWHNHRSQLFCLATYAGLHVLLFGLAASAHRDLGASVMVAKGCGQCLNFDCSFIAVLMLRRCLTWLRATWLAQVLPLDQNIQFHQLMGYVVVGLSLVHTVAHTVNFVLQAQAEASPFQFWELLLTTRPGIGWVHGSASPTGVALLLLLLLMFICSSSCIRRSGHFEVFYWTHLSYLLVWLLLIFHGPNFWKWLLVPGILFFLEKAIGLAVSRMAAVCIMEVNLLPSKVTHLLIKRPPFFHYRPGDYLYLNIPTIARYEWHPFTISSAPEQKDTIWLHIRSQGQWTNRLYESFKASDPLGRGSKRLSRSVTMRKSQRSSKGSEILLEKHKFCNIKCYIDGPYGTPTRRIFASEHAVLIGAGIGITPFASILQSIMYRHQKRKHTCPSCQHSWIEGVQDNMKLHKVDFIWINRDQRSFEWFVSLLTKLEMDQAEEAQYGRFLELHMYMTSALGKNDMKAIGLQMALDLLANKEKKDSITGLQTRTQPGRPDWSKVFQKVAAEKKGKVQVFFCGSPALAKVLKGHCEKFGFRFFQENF

## C=CC[C@]12N=C(c3ccc(OCCCO)cc3)O[C@H]1c1ccccc1N(Cc1ccccc1)C2=O
[1]
  composite z-score: 0.373
[2]
  z-score: -3.92 (inactive)
[3]
  z-score: 0.71 (inactive)
[4]
  z-score: -0.389 (inactive)
[5]
  z-score: -1.64 (inactive)
[6]
  composite z-score: -0.255
[7]
  composite z-score: 0.153
Torsin-1A (Homo sapiens) [8]
  composite z-score: 0.35
Torsin-1A (Homo sapiens) [9]
  composite z-score: 1.04
[10]
  composite z-score: 0.351
[11]
  z-score: 0.323 (inactive)
[12]
  composite z-score: 0.445
[13]
  z-score: 28.8 (active)
[14]
  z-score: 27.9 (active)
[15]
  z-score: 3.64 (inactive)
[16]
  z-score: 6.21 (inactive)
[17]
  z-score: -0.329
[18]
  z-score: -0.89 (inactive)
[19]
  z-score: 0.393 (inactive)
[20]
  z-score: -0.835

## COCCOC(=O)N1C(=O)[C@@]2(c3cc(C#CC4=CCCCC4)ccc31)[C@H](c1ccc(O)cc1)N1[C@H](c3ccccc3)[C@H](c3ccccc3)OC(=O)[C@H]1[C@@H]2C(N)=O
[1]
  composite z-score: 0.824
[2]
  z-score: -1.83 (inactive)
[3]
  z-score: -0.591 (inactive)
[4]
  z-score: 0.0695 (inactive)
[5]
  z-score: 0.124 (inactive)
[6]
  composite z-score: 0.17
[7]
  composite z-score: -0.598
Torsin-1A (Homo sapiens) [8]
  composite z-score: 0.0873
Torsin-1A (Homo sapiens) [9]
  composite z-score: 0.522
[10]
  composite z-score: 2.07
[11]
  z-score: -0.623 (inactive)
[12]
  composite z-score: -0.523
[13]
  z-score: 2.57 (inactive)
[14]
  z-score: -0.403 (inactive)
[15]
  z-score: 0.193 (inactive)
[16]
  z-score: -0.104 (inactive)
[17]
  z-score: -0.0587
[18]
  z-score: 0.823 (inactive)
[19]
  z-score: 0.748 (inactive)
[20]
  z-score: 1.03

## COCCOC(=O)N1C(=O)[C@@]2(c3cc(C#CCCO)ccc31)[C@H](C(=O)Nc1nc3ccccc3s1)[C@H]1C(=O)O[C@H](c3ccccc3)[C@H](c3ccccc3)N1[C@@H]2c1ccc(OCCO)cc1
[1]
  composite z-score: 0.281
[2]
  z-score: -0.224 (inactive)
[3]
  z-score: -1.05 (inactive)
[4]
  z-score: -1.14 (inactive)
[5]
  z-score: -0.432 (inactive)
[6]
  composite z-score: 1.06
[7]
  composite z-score: 0.138
Torsin-1A (Homo sapiens) [8]
  composite z-score: 0.367
Torsin-1A (Homo sapiens) [9]
  composite z-score: 1.42
[10]
  composite z-score: 1.56
[11]
  z-score: 0.372 (inactive)
[12]
  composite z-score: 0.352
[13]
  z-score: 4.19 (inactive)
[14]
  z-score: 1.5 (inactive)
[15]
  z-score: 0.708 (inactive)
[16]
  z-score: 1.34 (inactive)
[17]
  z-score: -0.548
[18]
  z-score: 0.82 (inactive)
[19]
  z-score: 0.462 (inactive)
[20]
  z-score: 1.37
